According to PubChem BioAssay:
The source made the active and inactive calls.

Tests used:
[1] = tested on: PRMT1 (protein arginine N-methyltransferase 1); assay: PRMT1 binders on small-molecule microarrays, primary screen, biochemical, small-molecule microarray, 635 nm fluorescence (AID 1088); details: small-molecule microarray binding, higher = more signal;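 note: binding of Prmt1 protein to compounds spotted on small-molecule microarray slides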
[2] = yeast growth modulation, basal conditions, primary screen, YJM789 clinical isolate, OD600, 24 h (AID 1089);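 note: growth of clinical yeast isolate S. cerevisiae YJM 789 seeded 1000 cells per well; test concentration not given here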; details: S. cerevisiae YJM789 growth, higher = more signal, called active from +8 up or from −8 down
[3] = fission yeast growth modulation, primary screen, strain 972, OD600, 24 h, no modulator (AID 1090);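 note: basal condition with compound alone and no growth modifier present; test concentration not given here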; details: S. pombe 972 growth, higher = more signal, called active from +8 up or from −8 down
[4] = S. cerevisiae growth modulation with rapamycin, primary screen, strain BY4716, OD600, 96 h (AID 1091); details: higher = more signal, called active from +8 up or from −8 down; note: test concentration not given here
[5] = target: Torsin-1A-interacting protein 2 (Homo sapiens) (UniProt Q8NFQ8); assay: LULL1 binders on small-molecule microarray, primary screen, cell lysate, human LULL1 lysate, 635/667 nm fluorescence (AID 1092); details: hLULL1 lysate binding, 635 nm fluorescence, higher = more signal;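 note: probe is lysate of COS7 cells overexpressing human LULL1; score merges per-feature 667 nm fluorescence with signal-to-noise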
Sequence of Torsin-1A-interacting protein 2 (Homo sapiens) (Q8NFQ8 whole entry, looked up): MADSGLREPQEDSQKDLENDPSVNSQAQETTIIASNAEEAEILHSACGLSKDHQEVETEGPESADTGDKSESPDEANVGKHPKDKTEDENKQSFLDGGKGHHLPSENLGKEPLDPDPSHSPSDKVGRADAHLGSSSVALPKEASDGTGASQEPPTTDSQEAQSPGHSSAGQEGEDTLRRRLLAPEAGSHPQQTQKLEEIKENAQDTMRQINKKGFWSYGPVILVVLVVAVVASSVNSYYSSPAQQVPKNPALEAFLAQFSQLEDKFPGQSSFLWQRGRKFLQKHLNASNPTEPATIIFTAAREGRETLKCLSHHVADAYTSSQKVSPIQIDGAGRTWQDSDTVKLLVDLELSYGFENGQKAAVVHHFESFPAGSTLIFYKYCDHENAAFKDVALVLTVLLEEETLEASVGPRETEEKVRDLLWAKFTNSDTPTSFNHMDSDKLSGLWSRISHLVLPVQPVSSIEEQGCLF

[6] = E. coli growth modulation, two-sided OD650, primary screen, E. coli filamentation project, strain DRC41, 24 h (AID 1093); details: OD650, 24 h, higher = more signal, called active from +8 up or from −8 down;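 note: MC1000 strain lacking acrAB efflux and sulA so SOS filamentation is blocked; test concentration not given here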
[7] = small-molecule microarray binders of probe aLefty2, primary screen, biochemical, biotinylated probe, 635/667 nm fluorescence (AID 1094); details: higher = more signal;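 note: score merges spot fluorescence near 667 nm with spot signal-to-noise ratio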
[8] = tested on: Noggin (protein binding on small-molecule microarray); assay: Noggin binders on small-molecule microarray, primary screen, biochemical, 635/667 nm fluorescence (AID 1095); details: 635 nm fluorescence, higher = more signal;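 note: score merges 667 nm feature fluorescence with signal to noise over triplicate slides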
[9] = target: Neurogenic locus notch homolog protein 3 (Homo sapiens) (UniProt Q9UM47); assay: NOTCH3 binders on small-molecule microarray, primary screen, biochemical, 635/667 nm fluorescence (AID 1096); details: NOTCH3 binding, 635 nm fluorescence, higher = more signal
Sequence of Neurogenic locus notch homolog protein 3 (Homo sapiens) (Q9UM47 whole entry, looked up): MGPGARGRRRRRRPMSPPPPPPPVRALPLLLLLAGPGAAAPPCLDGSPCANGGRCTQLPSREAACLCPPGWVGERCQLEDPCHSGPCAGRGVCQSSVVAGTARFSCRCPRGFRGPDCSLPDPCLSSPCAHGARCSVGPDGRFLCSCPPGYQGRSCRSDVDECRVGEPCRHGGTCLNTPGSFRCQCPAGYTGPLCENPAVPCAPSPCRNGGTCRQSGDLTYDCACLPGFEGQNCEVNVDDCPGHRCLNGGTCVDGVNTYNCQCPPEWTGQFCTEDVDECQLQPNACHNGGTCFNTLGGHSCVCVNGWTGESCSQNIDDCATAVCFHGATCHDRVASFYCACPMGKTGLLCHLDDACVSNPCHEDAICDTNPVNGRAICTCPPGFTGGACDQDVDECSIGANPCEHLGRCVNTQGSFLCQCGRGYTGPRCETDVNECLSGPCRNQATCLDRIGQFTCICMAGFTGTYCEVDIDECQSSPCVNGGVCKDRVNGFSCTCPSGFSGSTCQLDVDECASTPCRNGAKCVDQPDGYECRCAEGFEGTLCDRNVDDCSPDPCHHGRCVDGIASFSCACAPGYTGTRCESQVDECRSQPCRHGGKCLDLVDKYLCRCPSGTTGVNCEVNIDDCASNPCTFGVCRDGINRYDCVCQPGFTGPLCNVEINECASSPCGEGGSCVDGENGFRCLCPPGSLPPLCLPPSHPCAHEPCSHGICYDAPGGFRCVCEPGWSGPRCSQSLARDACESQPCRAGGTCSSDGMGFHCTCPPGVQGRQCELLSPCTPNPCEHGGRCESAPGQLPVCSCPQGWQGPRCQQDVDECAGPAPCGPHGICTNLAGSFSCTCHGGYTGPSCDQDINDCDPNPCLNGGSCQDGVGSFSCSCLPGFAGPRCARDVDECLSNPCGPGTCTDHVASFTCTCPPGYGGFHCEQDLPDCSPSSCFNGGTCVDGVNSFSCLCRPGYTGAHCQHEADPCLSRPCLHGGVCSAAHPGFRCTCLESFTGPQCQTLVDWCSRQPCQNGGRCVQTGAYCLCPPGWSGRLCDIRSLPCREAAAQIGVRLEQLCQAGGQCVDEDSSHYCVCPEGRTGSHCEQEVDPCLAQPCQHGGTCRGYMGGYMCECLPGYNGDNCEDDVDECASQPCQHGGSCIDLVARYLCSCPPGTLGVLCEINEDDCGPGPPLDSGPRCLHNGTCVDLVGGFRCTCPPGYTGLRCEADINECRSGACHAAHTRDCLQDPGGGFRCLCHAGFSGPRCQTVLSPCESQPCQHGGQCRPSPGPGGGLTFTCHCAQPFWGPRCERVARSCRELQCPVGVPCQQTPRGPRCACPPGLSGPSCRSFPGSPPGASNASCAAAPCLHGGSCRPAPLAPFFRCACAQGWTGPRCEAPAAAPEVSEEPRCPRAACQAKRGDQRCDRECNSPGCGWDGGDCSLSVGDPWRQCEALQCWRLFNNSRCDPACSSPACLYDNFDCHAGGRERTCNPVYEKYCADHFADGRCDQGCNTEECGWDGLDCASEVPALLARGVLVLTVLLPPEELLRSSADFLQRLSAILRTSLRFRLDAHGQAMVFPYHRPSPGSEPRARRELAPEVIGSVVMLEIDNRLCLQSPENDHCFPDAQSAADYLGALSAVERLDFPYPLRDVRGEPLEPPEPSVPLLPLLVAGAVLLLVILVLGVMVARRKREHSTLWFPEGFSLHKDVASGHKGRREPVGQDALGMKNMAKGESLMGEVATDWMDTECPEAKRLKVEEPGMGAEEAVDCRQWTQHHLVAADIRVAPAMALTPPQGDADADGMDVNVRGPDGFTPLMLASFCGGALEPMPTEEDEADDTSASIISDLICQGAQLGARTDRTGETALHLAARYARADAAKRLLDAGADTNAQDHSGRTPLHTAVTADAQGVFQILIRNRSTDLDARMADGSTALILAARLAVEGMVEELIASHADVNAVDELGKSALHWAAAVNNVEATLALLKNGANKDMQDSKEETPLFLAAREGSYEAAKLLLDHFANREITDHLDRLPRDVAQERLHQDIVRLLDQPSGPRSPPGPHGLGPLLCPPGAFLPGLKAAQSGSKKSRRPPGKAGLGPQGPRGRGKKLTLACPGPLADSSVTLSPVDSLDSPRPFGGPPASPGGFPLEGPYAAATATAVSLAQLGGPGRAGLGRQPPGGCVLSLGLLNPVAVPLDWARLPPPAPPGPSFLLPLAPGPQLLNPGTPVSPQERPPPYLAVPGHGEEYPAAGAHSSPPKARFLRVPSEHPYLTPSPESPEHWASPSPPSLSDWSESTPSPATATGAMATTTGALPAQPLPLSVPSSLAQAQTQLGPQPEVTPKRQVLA

[10] = small-molecule microarray binders of probe aEGFR, primary screen, biochemical, biotinylated probe, 635/667 nm fluorescence (AID 1097); details: higher = more signal;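 note: probe is a biotinylated anti-EGFR antibody binding compounds printed on slides; score combines fluorescence near 667 nm and signal to noise of each spot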
[11] = tested on: Plasmodium falciparum Sir2 (PF13_0152, Sir2A); assay: pfSir2 binders on small-molecule microarrays, primary screen, biochemical, small-molecule microarray, 635 nm fluorescence (AID 1098); details: small-molecule microarray binding, fluorescence 635 nm; higher = more signal;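 note: score merges spot fluorescence intensity with its signal-to-noise ratio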
[12] = small-molecule microarray binders of probe aDKK1, primary screen, biochemical, biotinylated probe, 635/667 nm fluorescence (AID 1099); details: higher = more signal;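 note: score merges 667nm spot fluorescence with signal to noise across triplicate slides; reference of the scale not given here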
[13] = small-molecule microarray binders of probe aCHRDL2, primary screen, biochemical, biotinylated probe, 635/667 nm fluorescence (AID 1100); details: higher = more signal
[14] = splicing luciferase reporter signal modulators, primary screen, spliceosome inhibition project, cell-based, HEK293, splice +/- reporter (AID 1101); details: luminescence, 24 h, higher = more signal, called active from +8 up or from −8 down;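 note: HEK293 cells carrying a splicing-competent luciferase reporter gene; test concentration not given here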
[15] = target: Fibroblast growth factor 10 (Homo sapiens) (UniProt O15520); assay: FGF10 binders on small-molecule microarrays, primary screen, biochemical, small-molecule microarray, 635 nm fluorescence (AID 1102); details: FGF10 binding, fluorescence 635 nm, higher = more signal
Sequence of Fibroblast growth factor 10 (Homo sapiens) (O15520 whole entry, looked up): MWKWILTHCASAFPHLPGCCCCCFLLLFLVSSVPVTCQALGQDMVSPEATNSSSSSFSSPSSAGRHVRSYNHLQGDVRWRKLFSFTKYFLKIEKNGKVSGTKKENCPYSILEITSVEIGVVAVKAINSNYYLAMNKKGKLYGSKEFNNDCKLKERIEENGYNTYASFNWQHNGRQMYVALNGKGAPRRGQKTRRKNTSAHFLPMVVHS

[16] = tested on: glycogen synthase kinase-3 (GSK3A per assay name; protocol says GSK3B); assay: GSK3 binders on small-molecule microarrays, primary screen, biochemical, small-molecule microarray, 635 nm fluorescence, GSK3A (AID 1103); details: small-molecule microarray binding, fluorescence 635 nm; higher = more signal; note: the record names both GSK3A and GSK3B
[17] = target: Epidermal growth factor receptor (Homo sapiens) (UniProt P00533); assay: EGFR binders on small-molecule microarrays, primary screen, biochemical, small-molecule microarray, 635 nm fluorescence (AID 1104); details: EGFR binding, higher = more signal;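 note: score merges 667 nm emission intensity with spot signal to noise over triplicate slides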
Sequence of Epidermal growth factor receptor (Homo sapiens) (P00533 whole entry, looked up): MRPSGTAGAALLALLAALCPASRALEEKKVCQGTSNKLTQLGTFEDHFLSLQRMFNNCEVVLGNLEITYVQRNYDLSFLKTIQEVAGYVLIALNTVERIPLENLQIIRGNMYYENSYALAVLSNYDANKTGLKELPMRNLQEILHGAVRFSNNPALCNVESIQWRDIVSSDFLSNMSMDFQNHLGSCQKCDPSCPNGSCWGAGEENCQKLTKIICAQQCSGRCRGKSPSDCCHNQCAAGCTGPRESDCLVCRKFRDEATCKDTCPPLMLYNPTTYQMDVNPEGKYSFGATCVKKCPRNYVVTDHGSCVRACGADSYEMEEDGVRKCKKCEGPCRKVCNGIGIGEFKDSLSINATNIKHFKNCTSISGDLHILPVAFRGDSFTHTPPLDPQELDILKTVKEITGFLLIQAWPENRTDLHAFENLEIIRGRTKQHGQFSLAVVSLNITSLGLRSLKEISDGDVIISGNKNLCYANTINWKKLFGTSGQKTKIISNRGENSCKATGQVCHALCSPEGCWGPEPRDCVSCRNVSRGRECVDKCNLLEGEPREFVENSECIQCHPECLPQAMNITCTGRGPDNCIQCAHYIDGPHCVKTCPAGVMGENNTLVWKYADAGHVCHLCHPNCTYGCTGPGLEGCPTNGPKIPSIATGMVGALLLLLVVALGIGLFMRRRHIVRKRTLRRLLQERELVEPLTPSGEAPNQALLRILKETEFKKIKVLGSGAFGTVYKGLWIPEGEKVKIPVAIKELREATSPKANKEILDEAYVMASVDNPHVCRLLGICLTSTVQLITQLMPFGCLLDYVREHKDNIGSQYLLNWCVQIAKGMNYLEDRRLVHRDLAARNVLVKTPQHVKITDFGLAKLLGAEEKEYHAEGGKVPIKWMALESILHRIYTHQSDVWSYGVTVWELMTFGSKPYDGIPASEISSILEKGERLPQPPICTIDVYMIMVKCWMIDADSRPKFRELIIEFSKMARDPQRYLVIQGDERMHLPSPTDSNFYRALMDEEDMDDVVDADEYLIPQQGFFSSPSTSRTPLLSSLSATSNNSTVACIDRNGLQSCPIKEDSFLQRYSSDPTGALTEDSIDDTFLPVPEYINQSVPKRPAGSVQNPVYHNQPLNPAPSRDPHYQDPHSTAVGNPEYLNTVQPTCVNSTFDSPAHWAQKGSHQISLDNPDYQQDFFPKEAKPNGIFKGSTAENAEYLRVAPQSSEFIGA

[18] = target: Follistatin-related protein 3 (Homo sapiens) (UniProt O95633); assay: FSTL3 binders on small-molecule microarrays, primary screen, biochemical, small-molecule microarray, 635 nm fluorescence (AID 1105); details: FSTL3 binding, higher = more signal;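 note: score merges emission near 667 nm and signal to noise per printed spot across three slides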
Sequence of Follistatin-related protein 3 (Homo sapiens) (O95633 whole entry, looked up): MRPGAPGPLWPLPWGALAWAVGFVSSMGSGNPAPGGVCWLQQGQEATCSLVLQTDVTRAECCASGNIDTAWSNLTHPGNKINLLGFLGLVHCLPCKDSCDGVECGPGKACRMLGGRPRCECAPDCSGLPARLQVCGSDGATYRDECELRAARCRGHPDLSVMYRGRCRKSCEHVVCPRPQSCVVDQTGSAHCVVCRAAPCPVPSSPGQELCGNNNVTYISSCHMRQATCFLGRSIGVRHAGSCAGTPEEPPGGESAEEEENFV

[19] = target: Dickkopf-related protein 1 (Homo sapiens) (UniProt O94907); assay: DKK1 binders on small-molecule microarrays, primary screen, biochemical, small-molecule microarray, 635 nm fluorescence scan (AID 1106); details: DKK1 binding, higher = more signal;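 note: score merges emission near 667 nm with signal to noise over three replicate slides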
Sequence of Dickkopf-related protein 1 (Homo sapiens) (O94907 whole entry, looked up): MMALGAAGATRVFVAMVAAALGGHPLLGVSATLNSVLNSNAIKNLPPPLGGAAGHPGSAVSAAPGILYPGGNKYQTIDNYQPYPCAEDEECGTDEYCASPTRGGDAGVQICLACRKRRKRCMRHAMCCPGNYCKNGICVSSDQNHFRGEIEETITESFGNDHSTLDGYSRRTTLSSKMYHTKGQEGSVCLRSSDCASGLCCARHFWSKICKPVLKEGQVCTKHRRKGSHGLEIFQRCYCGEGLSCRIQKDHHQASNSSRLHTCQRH

[20] = tested on: Inhibin beta A chain (activin A); assay: INHBA (activin A) binders on microarrays, primary screen, biochemical, small-molecule microarray, 635 nm fluorescence scan (AID 1107); details: small-molecule microarray binding, higher = more signal;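 note: mouse activin A protein probed at 4.33 µg/mL on printed slides; score merges bound-protein fluorescence near 667 nm with spot signal-to-noise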

Compound	composite z-score [1]	z-score [2]	z-score [3]	z-score [4]	composite z-score [5]	z-score [6]	composite z-score [7]	composite z-score [8]	composite z-score [9]	composite z-score [10]	composite z-score [11]	composite z-score [12]	composite z-score [13]	z-score [14]	composite z-score [15]	composite z-score [16]	composite z-score [17]	composite z-score [18]	composite z-score [19]	composite z-score [20]
COc1ccc([Si](C)(C)[C@H]2[C@H](CC(=O)N(CCO)Cc3ccccc3)O[C@@]3(C(=O)N(C)c4c(Br)cc(C)cc43)[C@@H]2C)cc1	1.46	-1.62 (inactive)	-1.59 (inactive)	1.93 (inactive)	1.25	0.114 (inactive)	0.0256	1.79	0.758	-0.126	0.827	-0.0876	-0.356	-1.34 (inactive)	0.968	0.691	1.19	1.18	0.766	0.611
CC(=O)N1CC2(CC2)CC1c1ccccc1 (stereo not given)	0.594	-0.999 (inactive)	0.661 (inactive)	0.218 (inactive)	1.19	0.0425 (inactive)	0.0423	0.423	0.251	0.0986	-0.295	0.234	-0.0067	0.665 (inactive)	0.281	0.152	0.461	-0.154	-0.0538	0.791
CC(C)[Si](C#C[Si](C(C)C)(C(C)C)C(C)C)(O[C@H](c1ccccc1)c1cn(Cc2ccccc2)nn1)C(C)C	1.26	0.242 (inactive)	0.641 (inactive)	0.0108 (inactive)	0.754	0.769 (inactive)	-0.028	0.751	0.361	0.0129	0.144	-0.138	-0.465	0.501 (inactive)	0.279	0.654	0.392	0.628	0.405	0.218
CC(C)C(O)C1C=CC2C(=O)N(c3ccccc3)C(=O)C2N1Nc1ccccc1 (stereo not given)	1.34	0.0864 (inactive)	-2.24 (inactive)	0.108 (inactive)	3.42	-0.304 (inactive)	0.0436	0.948	1.07	-0.0023	1.06	0.584	0.432	-0.307 (inactive)	1.22	0.0942	0.34	1.41	-0.0988	0.326
CCCCNC(=O)c1ccc(C#CC(C)(C)C)c(OC(C)=O)c1	1.45	0.0582 (inactive)	-5.49 (inactive)	-1 (inactive)	0.503	1.05 (inactive)	-0.159	0.0904	1.1	-0.127	0.311	-0.369	-0.675	-1.11 (inactive)	1.11	1.04	0.841	1.44	0.689	1.12
CCCC#C[Si](O[C@H](CC)c1cn([C@H](C)c2ccccc2)nn1)(C(C)C)C(C)C	0.817	-0.764 (inactive)	-10.2 (active)	-3.25 (inactive)	1.05	2.37 (inactive)	0.0539	0.316	0.579	0.359	0.2	0.313	-0.212	-0.383 (inactive)	0.568	0.588	0.564	0.47	0.285	-0.348
Cc1ccc(S[C@]2(C(=O)O)CC(=O)N(C3CCCCC3)[C@@H]2c2ccc(CO)cc2I)cc1	1.5	-0.693 (inactive)	-0.472 (inactive)	0.253 (inactive)	3.35	0.843 (inactive)	0.274	-0.0104	0.754	-0.0369	1.48	0.431	0.903	-0.443 (inactive)	1.27	0.797	-0.131	1.04	-0.231	1.06
O=C1N(CCS(=O)(=O)c2ccccc2)c2ccccc2[C@H]2OC(c3ccc(OCCCO)cc3)=N[C@@]12Cc1ccccc1	1.55	0.28 (inactive)	-0.0472 (inactive)	5.03 (inactive)	2.36	0.611 (inactive)	0.507	1.56	1.1	0.263	1.29	1.1	1.08	-1.49 (inactive)	0.896	1.05	1.03	1.1	1.04	1.04
Cc1ccc(C(C)CC(O)C2C=CC3C(=O)N(c4ccccc4)C(=O)C3N2Nc2ccccc2)o1 (stereo not given)	1.53	0.568 (inactive)	-0.132 (inactive)	0.144 (inactive)	3.09	-0.866 (inactive)	0.326	-0.0381	1.04	0.216	0.844	1.01	0.693	-0.392 (inactive)	0.981	1.28	0.554	1.2	-0.174	0.843
C#Cc1cc2ccccc2oc1=O	0.914	-1.81 (inactive)	-7.83 (inactive)	-1.11 (inactive)	0.969	-1.45 (inactive)	-0.313	-2.71	-1.32	-0.325	0.253	-0.265	0.256	3.33 (inactive)	-0.347	-0.748	-2.35	-2.4	-1.87	-1.73
CCCC=C(CCC)[C@@H](NP(=O)(c1ccccc1)c1ccccc1)c1ccc(-c2ccccc2)cc1	1.54	1.09 (inactive)	2.34 (inactive)	1.84 (inactive)	3.11	-0.932 (inactive)	0.123	0.649	1.12	0.0825	0.517	0.719	0.581	-2.98 (inactive)	1.11	1.27	0.183	1.18	-0.0014	0.479
Cc1ccc(S[C@]2(C(=O)NCC(F)(F)F)CC(=O)N(Cc3cc(C(F)(F)F)cc(C(F)(F)F)c3)[C@@H]2c2ccc(CO)cc2I)cc1	-0.0631	-2.58 (inactive)	-2.58 (inactive)	-0.857 (inactive)	-0.0923	-0.3 (inactive)	-0.054	-0.716	-1.32	-0.556	1.4	-0.647	1.02	-0.719 (inactive)	-1.03	-0.466	-0.552	0.0535	-1.26	0.948
CN(C)C(=O)[C@]1(CCC(=O)OC(C)(C)C)N=C(c2ccc(OCCCO)cc2)O[C@@H]1c1ccccc1CN=[N+]=[N-]	1.18	-0.299 (inactive)	-1.65 (inactive)	-0.619 (inactive)	3.81	0.682 (inactive)	0.0987	0.717	-0.162	-0.149	1.45	-0.594	1.08	-0.561 (inactive)	0.518	0.7	0.195	0.47	-0.396	0.418
COC(=O)C(CC#Cc1ccc2c(c1)[C@]1(C(=O)N2)[C@H](c2ccc(O)cc2)N2[C@H](c3ccccc3)[C@H](c3ccccc3)OC(=O)[C@H]2[C@@H]1C(=O)NC[C@H](O)c1ccccc1)C(=O)OC	1.55	0.31 (inactive)	0.174 (inactive)	-0.131 (inactive)	1.97	-0.968 (inactive)	0.0634	0.668	1.09	0.128	-0.282	0.6	0.405	0.0183 (inactive)	0.986	1.11	0.588	0.523	0.432	0.335
NC(=O)NCC#Cc1ccc2c(c1)[C@]1(C(=O)N2)[C@H](c2ccccc2OCCO)N2[C@H](c3ccccc3)[C@H](c3ccccc3)OC(=O)[C@H]2[C@@H]1C(=O)NC[C@H](O)c1ccccc1	0.415	1.5 (inactive)	1.32 (inactive)	3.89 (inactive)	1.06	2.36 (inactive)	0.448	-0.0053	-0.112	-0.162	0.342	-0.224	0.699	-1.14 (inactive)	-0.491	-0.659	-0.895	-0.355	-0.548	0.472
[N-]=[N+]=Nc1ccccc1[C@H]1OC(c2ccc(OCCCO)cc2)=N[C@@]1(Cc1ccccc1)C(=O)NCCN1CCOCC1	1.57	0.0597 (inactive)	-1.75 (inactive)	1.72 (inactive)	3.23	1.06 (inactive)	0.363	1.36	1.05	0.688	1.59	1.34	1.29	-1.01 (inactive)	1.3	1.28	0.81	1.37	0.196	1.13
C=C(COC)/C(=C/C[C@H](OC(=O)c1ccncc1)c1ccc(CO)o1)c1cnc2ccccc2c1	1.54	0.685 (inactive)	-0.694 (inactive)	0.662 (inactive)	1.34	-0.148 (inactive)	-0.114	0.84	1.09	-0.0805	0.296	-0.155	-0.137	0.801 (inactive)	1.12	0.986	0.387	1.34	0.348	1.81
CN(C)CCCCCCNC(=O)[C@@H]1C[C@@H]2C(=O)N3CCC[C@H]3C(=O)N2[C@@H]1c1cccc(OCCO)c1	1.54	0.108 (inactive)	-0.177 (inactive)	1.04 (inactive)	1.66	-0.395 (inactive)	-0.0664	1.54	1.06	0.193	1.35	-0.0718	0.481	0.134 (inactive)	0.92	1.33	1.11	1.49	1.81	0.749
[N-]=[N+]=Nc1ccccc1C[C@]1(C(=O)NCC(O)CO)COC(c2ccc(OCCCO)cc2)=N1 (stereo not given in full)	0.149	0.887 (inactive)	-0.13 (inactive)	0.69 (inactive)	3.11	1.05 (inactive)	0.23	-0.906	-1.26	0.58	0.989	0.72	1.18	0.173 (inactive)	-0.582	-0.269	-0.603	-1.14	-0.975	1.16
